Assay in all cases: DAPPL (digital affinity profiling via proximity ligation, sequencing); 10 mM Tris-HCl pH 7.5, 50 mM NaCl, 1 mM DTT, 4% glycerol, room temperature, 30 min; GST-TFs on glutathione beads, 16-mer random dsDNA library, 0.1% formaldehyde crosslink after washing; high values mean tight binding
Common to all, as to conditions: protein: recombinant; tags: N-terminal GST; dsDNA, one strand shown

One test deals with T1, FLI1 (Homo sapiens, UniProt Q01543 1-452).
T1 sequence: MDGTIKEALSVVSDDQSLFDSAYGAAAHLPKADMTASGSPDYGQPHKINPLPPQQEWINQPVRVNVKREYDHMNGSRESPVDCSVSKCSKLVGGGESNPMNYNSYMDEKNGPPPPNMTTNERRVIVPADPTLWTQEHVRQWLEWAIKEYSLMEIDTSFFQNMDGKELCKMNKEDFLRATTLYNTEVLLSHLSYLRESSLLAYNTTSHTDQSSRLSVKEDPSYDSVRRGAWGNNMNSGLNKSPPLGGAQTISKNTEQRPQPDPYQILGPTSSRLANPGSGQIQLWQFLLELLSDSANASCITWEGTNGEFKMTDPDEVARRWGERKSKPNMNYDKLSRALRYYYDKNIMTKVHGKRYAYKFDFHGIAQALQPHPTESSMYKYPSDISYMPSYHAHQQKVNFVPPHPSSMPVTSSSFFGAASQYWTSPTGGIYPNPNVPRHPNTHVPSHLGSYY
In short, it runs like this:
(§1)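 After expression in yeast as GST fusions, human transcription factors were bound to glutathione beads, DNA-barcoded and mixed with a tag-only sample. The pools were incubated with 200 nmole of a 16-mer random double-stranded DNA library in Tris/NaCl/DTT/glycerol buffer (30 min, room temperature), washed and crosslinked with 0.1% formaldehyde. Proximity ligation with BsaI/T4 ligase ran for 1 h at 37 °C, before PCR amplification and sequencing on an Illumina NextSeq500. Binding signal is a hexamer's read frequency for a factor divided by its frequency for the tag-only sample.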

In a further test the target is T2, ELK1 (Homo sapiens, UniProt P19419 1-428).
T2 sequence: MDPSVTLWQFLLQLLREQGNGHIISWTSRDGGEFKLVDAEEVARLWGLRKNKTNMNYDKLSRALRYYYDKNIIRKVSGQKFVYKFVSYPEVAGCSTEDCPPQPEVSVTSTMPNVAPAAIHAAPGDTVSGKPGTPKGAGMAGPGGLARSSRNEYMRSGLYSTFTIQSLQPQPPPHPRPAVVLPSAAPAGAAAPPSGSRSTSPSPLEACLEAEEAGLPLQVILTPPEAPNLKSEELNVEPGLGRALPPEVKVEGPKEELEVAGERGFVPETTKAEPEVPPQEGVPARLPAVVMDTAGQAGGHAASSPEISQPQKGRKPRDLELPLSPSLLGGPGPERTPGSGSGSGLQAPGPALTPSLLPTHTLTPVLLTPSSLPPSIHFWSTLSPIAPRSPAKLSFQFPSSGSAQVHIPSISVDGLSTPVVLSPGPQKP
In short, it runs like this:
as §1

The target in the next test is T3, GABPA (Homo sapiens, UniProt Q06546 1-454).
T3 sequence: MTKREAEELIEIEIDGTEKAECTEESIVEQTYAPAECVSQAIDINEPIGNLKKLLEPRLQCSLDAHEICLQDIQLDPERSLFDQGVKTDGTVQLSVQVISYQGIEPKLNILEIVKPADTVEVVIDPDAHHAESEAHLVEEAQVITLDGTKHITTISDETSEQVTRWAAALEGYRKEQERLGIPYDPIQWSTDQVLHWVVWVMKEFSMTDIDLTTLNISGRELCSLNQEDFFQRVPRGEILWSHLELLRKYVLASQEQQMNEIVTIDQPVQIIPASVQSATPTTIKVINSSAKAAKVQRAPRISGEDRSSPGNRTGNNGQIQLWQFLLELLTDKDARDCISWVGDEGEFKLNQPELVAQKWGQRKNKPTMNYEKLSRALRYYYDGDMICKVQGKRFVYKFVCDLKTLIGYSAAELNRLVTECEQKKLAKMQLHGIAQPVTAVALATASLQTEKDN
In short, it runs like this: as §1

The target of the next test is T4, ERG (Homo sapiens, UniProt P11308 1-479).
T4 sequence: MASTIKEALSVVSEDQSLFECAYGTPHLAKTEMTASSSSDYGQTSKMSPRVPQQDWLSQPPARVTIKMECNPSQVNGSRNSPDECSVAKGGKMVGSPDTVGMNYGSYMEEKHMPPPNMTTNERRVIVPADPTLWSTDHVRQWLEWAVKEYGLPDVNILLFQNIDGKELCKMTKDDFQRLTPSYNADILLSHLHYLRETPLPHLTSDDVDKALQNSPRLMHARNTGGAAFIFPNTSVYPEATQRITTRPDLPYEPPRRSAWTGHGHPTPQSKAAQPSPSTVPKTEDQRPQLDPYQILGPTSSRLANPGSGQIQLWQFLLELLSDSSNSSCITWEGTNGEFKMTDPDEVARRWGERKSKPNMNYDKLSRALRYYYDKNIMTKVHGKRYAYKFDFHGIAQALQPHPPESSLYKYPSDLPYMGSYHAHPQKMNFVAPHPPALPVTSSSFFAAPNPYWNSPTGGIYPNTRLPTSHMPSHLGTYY
In short, it runs like this:
as §1

The next test concerns the target ELF1 (Homo sapiens, UniProt P32519 1-619). In short, it runs like this:
as §1

A further test deals with T5, EHF (Homo sapiens, UniProt Q9NZC4 1-300).
T5 sequence: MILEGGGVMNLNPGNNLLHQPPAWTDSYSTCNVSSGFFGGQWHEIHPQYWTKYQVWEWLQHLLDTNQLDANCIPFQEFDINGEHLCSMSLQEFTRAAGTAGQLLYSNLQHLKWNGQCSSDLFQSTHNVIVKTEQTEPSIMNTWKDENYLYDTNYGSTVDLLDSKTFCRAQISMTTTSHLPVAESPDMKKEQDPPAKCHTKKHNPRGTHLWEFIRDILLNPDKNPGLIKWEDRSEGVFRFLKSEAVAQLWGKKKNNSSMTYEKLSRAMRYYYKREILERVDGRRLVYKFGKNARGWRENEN
In short, it runs like this: as §1

A further test concerns the target SPI1 (Homo sapiens, UniProt P17947 1-270). In short, it runs like this:
as §1

For another test, the target named is SPIB (Homo sapiens, UniProt Q01892 1-262). In short, it runs like this:
as §1

A further test addresses T6, ELK3 (Homo sapiens, UniProt P41970 1-407).
T6 sequence: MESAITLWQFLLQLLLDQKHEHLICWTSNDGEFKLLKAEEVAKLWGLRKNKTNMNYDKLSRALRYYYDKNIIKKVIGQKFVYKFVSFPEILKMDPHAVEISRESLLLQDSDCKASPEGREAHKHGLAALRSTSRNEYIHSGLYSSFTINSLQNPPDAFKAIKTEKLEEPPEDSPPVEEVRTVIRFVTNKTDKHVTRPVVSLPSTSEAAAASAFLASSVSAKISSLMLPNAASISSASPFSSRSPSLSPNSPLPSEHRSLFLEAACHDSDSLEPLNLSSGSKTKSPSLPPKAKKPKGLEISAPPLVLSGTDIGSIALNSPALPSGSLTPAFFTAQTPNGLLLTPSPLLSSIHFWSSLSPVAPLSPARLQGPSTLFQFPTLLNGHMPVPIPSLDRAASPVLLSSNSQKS
In short, it runs like this: as §1

For another test, the target named is ETV5 (Homo sapiens, UniProt P41161 1-510). In short, it runs like this:
as §1

The next test has as its target T7, SPIC (Homo sapiens, UniProt Q8N5J4 1-248).
T7 sequence: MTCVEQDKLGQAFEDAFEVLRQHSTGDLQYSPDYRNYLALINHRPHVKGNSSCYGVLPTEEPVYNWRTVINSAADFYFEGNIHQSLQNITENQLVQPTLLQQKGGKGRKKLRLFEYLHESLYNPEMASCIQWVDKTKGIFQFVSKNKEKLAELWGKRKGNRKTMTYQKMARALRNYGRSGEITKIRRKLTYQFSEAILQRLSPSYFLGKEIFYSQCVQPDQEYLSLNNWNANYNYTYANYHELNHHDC
In short, it runs like this: as §1

In the next test the target is ELF4 (Homo sapiens, UniProt Q99607 1-663). In short, it runs like this:
as §1

Another test has as its target ETV1 (Homo sapiens, UniProt P50549 1-477). In short, it runs like this:
as §1

The target of another test is T8, ERF (Homo sapiens, UniProt P50548 1-548).
T8 sequence: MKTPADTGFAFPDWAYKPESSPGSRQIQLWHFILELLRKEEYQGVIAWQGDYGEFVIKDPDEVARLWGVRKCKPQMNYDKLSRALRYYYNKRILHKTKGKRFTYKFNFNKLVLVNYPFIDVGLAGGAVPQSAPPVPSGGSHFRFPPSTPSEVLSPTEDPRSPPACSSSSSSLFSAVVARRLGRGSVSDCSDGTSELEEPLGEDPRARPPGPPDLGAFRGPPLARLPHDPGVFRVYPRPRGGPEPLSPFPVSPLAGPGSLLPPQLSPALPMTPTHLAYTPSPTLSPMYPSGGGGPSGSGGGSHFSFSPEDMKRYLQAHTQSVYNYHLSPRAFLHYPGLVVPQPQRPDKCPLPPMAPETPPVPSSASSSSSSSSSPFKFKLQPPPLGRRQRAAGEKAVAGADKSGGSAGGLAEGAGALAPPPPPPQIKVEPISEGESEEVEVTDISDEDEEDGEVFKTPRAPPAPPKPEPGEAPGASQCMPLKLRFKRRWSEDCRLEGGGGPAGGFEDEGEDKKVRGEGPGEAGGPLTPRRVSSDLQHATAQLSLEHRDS
In short, it runs like this:
as §1

A further test addresses T9, ETV3L (Homo sapiens, UniProt Q6ZN32 1-361).
T9 sequence: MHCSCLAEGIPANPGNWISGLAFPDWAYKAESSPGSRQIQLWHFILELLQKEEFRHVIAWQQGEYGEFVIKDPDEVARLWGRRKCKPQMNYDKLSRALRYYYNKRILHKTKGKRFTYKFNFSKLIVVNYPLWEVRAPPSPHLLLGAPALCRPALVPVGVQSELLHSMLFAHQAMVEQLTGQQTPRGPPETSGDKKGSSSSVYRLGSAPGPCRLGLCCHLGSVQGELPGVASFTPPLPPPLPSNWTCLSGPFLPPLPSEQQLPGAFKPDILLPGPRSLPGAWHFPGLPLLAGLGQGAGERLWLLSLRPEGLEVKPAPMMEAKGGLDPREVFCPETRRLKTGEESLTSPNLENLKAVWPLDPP
In short, it runs like this: as §1

Another test deals with T10, ETS2 (Homo sapiens, UniProt P15036 1-469).
T10 sequence: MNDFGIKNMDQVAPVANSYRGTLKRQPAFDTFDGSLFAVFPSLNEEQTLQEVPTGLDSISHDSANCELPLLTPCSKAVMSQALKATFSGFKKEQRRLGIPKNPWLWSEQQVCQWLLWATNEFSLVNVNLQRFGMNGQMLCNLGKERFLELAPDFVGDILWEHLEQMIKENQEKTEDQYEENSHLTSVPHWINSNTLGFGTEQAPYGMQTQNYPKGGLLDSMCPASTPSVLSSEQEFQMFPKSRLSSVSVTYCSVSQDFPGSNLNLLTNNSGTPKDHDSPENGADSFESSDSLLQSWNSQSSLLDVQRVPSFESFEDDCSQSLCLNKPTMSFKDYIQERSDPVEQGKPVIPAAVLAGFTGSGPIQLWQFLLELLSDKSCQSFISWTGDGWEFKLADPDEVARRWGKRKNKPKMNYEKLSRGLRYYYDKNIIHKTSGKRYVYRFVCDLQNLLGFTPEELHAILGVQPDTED
In short, it runs like this: as §1

A further test addresses T11, ELF5 (Homo sapiens, UniProt Q9UKW6-2 1-255).
T11 sequence: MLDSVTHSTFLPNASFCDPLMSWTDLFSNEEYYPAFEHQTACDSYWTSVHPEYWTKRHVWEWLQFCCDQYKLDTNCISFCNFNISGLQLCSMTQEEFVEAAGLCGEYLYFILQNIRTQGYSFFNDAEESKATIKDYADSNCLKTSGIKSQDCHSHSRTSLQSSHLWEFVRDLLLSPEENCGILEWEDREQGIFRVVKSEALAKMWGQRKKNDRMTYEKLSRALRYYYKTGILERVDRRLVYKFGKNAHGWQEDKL
In short, it runs like this: as §1

The next test deals with T12, ETV3 (Homo sapiens, UniProt P41162-2 1-143).
T12 sequence: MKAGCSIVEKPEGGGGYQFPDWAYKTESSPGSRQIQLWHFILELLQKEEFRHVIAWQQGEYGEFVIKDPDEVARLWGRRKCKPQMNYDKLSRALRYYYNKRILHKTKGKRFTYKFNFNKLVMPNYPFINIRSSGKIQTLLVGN
In short, it runs like this:
as §1

For a further test, the target named is ETV6 (Homo sapiens, UniProt P41212 1-452). In short, it runs like this:
as §1

ELF4, sequence (Q99607 whole entry): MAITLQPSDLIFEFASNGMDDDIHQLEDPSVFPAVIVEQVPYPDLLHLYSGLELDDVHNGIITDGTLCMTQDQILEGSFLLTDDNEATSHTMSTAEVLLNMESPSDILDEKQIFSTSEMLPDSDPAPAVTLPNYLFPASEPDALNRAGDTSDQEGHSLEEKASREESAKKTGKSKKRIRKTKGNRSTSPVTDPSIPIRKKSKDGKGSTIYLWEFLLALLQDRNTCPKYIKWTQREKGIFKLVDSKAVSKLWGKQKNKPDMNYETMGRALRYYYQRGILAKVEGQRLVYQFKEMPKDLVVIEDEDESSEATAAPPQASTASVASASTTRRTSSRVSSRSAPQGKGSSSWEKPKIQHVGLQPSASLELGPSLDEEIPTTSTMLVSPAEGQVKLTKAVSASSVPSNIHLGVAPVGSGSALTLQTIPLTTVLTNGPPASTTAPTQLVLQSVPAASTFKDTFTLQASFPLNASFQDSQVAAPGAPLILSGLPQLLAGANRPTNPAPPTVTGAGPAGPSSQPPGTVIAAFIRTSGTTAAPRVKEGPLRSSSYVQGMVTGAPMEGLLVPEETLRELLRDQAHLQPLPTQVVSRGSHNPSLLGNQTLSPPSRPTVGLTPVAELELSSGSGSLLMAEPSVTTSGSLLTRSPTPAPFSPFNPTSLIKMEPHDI
SPIB, sequence (Q01892 whole entry): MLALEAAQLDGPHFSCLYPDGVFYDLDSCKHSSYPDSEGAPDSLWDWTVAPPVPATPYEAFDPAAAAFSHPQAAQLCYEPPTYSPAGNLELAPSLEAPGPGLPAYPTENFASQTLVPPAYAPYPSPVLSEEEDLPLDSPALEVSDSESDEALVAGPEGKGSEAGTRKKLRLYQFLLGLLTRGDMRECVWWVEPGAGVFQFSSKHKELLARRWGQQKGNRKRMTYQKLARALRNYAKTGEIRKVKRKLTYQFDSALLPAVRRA
ETV5, sequence (P41161 whole entry): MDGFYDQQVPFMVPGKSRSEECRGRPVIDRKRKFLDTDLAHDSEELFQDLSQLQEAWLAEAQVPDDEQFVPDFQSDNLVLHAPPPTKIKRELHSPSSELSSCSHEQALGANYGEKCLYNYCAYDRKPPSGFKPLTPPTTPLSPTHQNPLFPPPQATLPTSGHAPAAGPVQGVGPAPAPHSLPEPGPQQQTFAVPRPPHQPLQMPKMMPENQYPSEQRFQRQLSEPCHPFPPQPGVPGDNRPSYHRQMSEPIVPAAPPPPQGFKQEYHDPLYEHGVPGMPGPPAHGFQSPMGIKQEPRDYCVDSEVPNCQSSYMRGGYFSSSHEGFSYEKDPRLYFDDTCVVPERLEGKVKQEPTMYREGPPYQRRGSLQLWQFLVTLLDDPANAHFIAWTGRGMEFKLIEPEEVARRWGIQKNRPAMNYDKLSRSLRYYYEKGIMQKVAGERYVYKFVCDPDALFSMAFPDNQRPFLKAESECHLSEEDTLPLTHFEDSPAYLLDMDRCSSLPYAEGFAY
ETV6, sequence (P41212 whole entry): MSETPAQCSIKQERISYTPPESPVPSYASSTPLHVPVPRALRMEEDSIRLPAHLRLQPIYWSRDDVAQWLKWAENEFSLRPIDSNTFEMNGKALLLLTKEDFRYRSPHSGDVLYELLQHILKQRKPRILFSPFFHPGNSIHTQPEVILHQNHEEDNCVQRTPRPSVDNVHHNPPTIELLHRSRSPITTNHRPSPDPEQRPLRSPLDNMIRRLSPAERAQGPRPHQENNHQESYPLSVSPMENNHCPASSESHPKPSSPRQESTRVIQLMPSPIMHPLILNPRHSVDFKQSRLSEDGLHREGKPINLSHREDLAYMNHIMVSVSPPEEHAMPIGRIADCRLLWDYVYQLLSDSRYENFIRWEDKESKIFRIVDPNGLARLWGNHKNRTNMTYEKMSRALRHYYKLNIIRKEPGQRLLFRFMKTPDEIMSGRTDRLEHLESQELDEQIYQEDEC
ETV1, sequence (P50549 whole entry): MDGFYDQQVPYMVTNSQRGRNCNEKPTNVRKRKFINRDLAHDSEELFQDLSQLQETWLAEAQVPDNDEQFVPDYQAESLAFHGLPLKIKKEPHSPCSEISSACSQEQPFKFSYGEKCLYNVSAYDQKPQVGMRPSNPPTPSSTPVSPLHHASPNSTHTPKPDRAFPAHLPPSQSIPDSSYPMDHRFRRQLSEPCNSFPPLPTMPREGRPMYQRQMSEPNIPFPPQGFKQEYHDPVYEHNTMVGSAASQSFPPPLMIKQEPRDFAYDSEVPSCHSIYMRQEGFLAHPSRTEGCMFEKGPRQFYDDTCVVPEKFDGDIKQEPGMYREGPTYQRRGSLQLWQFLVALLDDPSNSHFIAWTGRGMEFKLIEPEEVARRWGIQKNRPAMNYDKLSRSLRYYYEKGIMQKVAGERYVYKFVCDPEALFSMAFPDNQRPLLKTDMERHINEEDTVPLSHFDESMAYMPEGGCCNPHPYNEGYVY
ELF1, sequence (P32519 whole entry): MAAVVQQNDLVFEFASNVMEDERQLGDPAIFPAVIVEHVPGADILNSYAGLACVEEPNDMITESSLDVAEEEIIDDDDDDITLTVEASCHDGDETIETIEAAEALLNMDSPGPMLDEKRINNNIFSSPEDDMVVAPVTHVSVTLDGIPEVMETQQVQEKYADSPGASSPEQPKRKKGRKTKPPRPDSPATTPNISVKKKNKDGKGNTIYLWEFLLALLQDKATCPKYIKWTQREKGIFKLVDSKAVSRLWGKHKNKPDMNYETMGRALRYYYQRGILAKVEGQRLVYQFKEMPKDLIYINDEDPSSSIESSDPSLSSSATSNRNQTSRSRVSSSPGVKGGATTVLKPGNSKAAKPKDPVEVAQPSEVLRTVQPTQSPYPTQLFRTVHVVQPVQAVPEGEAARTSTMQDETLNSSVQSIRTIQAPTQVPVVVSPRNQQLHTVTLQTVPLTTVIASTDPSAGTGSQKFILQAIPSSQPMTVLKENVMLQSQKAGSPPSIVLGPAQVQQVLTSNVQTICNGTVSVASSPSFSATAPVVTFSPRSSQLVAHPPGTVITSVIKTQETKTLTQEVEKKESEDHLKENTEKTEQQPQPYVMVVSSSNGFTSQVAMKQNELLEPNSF

Regarding ACGGCA, the binding signal with FLI1 is 1.04 fold enrichment (6-mer frequency, TF over GST control); with ELK1 it was 1.01 fold enrichment (6-mer frequency, TF over GST control); in the test with GABPA, 1.1 fold enrichment (6-mer frequency, TF over GST control); with ERG it was 1.03 fold enrichment (6-mer frequency, TF over GST control); in the test with ELF1 it was 1.04 fold enrichment (6-mer frequency, TF over GST control); with EHF, 1.11 fold enrichment (6-mer frequency, TF over GST control). The binding signal in the test with SPI1 was 1.05 fold enrichment (6-mer frequency, TF over GST control); with SPIB, 1.1 fold enrichment (6-mer frequency, TF over GST control); with ELK3, 1.01 fold enrichment (6-mer frequency, TF over GST control); in the test with ETV5 it was 1.13 fold enrichment (6-mer frequency, TF over GST control); in the test with SPIC it was 1.05 fold enrichment (6-mer frequency, TF over GST control); in the test with ELF4, 1.06 fold enrichment (6-mer frequency, TF over GST control). For the same sequence, the binding signal was 1.03 fold enrichment (6-mer frequency, TF over GST control) with ETV1; 1.01 fold enrichment (6-mer frequency, TF over GST control) in the test with ERF; 1.1 fold enrichment (6-mer frequency, TF over GST control) with ETV3L; 1.09 fold enrichment (6-mer frequency, TF over GST control) with ETS2; 1.03 fold enrichment (6-mer frequency, TF over GST control) with ELF5; 1.06 fold enrichment (6-mer frequency, TF over GST control) in the test with ETV3. For the same sequence, in the test with ETV6, the binding signal was 1.14 fold enrichment (6-mer frequency, TF over GST control).
